Data taken from the supplement of paper PMC10681739.

Key:
[1] = molecular target: T1, ETS1 (UniProt P14921); test: ETS1 binding intensity (PBM fluorescence), ETS1 alone (arbitrary fluorescence units); higher = stronger binding; details: ETS1 concentration 1 nM; RUNX1 concentration 0 nM
T1 sequence: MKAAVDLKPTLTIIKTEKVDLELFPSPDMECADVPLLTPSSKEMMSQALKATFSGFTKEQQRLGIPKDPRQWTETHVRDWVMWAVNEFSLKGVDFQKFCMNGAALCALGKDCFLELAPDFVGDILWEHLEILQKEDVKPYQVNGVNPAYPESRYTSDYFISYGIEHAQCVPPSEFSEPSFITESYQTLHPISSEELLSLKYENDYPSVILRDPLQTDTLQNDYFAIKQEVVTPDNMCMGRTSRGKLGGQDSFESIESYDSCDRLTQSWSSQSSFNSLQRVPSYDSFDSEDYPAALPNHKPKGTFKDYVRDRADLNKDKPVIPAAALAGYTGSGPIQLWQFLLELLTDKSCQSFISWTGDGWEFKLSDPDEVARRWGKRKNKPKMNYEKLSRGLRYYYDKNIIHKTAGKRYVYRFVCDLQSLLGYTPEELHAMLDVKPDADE

[2] = molecular target: RUNX1 (UniProt Q01196); test: RUNX1 binding intensity (PBM fluorescence), RUNX1 alone (arbitrary fluorescence units); higher = stronger binding; details: RUNX1 concentration 2 nM; ETS1 concentration 0 nM
Procedure: (§1)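 Cooperative gcPBM on 36-bp genomic probes with neighbouring ETS1 and RUNX1 sites. Recombinant human RUNX1 (2 nM) was incubated alone or with ETS1 (25 nM) and detected with anti-RUNX1 antibody plus Alexa488 secondary. Values are medians over 4 replicate spots; the RUNX1+ETS1 data were normalised to the RUNX1-only data. The probes sit in constant array flanks that are not printed.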

[3] = molecular target: T1, ETS1; test: ETS1 binding intensity (PBM fluorescence) in presence of RUNX1, normalised to ETS1-only experiment (arbitrary fluorescence units); higher = stronger binding; details: ETS1 concentration 1 nM; RUNX1 concentration 25 nM
[4] = molecular target: RUNX1 (UniProt Q01196); test: RUNX1 binding intensity (PBM fluorescence) in presence of ETS1, normalised to RUNX1-only experiment (arbitrary fluorescence units); higher = stronger binding; details: RUNX1 concentration 2 nM; ETS1 concentration 25 nM
Procedure: as §1
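Throughout, for RUNX1 binding intensity (PBM fluorescence) in presence of ETS1, normalised to RUNX1-only experiment: Full-length recombinant human ETS1 or RUNX1 bound to double-stranded 36-bp genomic probes on microarrays, detected by protein-specific primary antibody and Alexa488 secondary, spot fluorescence as median of four replicate spots.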
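Throughout, for RUNX1 binding intensity (PBM fluorescence), RUNX1 alone: Full-length recombinant human RUNX1 bound to double-stranded 36-bp genomic probes on a high-density microarray, scored as Alexa488 fluorescence per spot via anti-RUNX1 antibody, median of four replicate spots.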

Chain of RUNX1 (Q01196 whole entry): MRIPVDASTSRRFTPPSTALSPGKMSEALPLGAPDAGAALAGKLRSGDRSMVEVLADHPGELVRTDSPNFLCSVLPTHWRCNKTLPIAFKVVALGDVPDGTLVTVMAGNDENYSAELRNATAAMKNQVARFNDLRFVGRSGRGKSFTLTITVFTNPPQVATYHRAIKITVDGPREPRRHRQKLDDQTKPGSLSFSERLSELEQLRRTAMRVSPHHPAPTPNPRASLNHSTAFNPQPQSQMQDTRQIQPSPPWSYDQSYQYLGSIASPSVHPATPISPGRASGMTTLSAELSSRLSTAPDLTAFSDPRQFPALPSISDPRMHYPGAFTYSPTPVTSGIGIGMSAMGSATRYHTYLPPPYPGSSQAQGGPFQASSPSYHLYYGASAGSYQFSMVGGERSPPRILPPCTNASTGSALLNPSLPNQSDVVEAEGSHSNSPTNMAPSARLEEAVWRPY

Row | Sequence | ETS1 binding intensity [1] | RUNX1 binding intensity [2] | ETS1 binding intensity [3] | RUNX1 binding intensity [4]
1 | TGGCTGCCACTGAGAGGATGTGGTGACAGAGGTGGG | 1700 | 693 | 4350 | 886
2 | ACCTGAGCAGGAAGTAGCTGAGGTCGCGGTGCAGCA | 2940 | 730 | 3750 | 1080
3 | CTTCAGCCGCCACTTCCCCGCCCCCGCAGCCCGACA | 936 | 1290 | 925 | 1290
4 | AGAACAAAACAGGAAATAGTGGTTTGCAAAAATATA | 5780 | 736 | 8400 | 1730
5 | ACCTGCACTTCCTCCTCCCTAGACCGCACCCTTCTC | 491 | 2840 | 600 | 4300
6 | TCTTGTTTCTTCCGTTACCGGAGCGCGGTCACGTGA | 455 | 979 | 438 | 1570
7 | CCGGGCTGCGGAAGGCGGGAACTCTGCGGTTCGCGG | 484 | 861 | 2650 | 1090
8 | CTTGGCGGAAGTGGTGTGGGGGAGGTAGCCCGCAGT | 1840 | 753 | 5600 | 3460
9 | CCGGGCGCCACTTCCGGTCCCCGTGGTCACGTGACC | 14800 | 904 | 16100 | 3740
10 | TACTTCTTCCTGGCAGAGACCGGGAGTGCGGTCCGC | 471 | 745 | 588 | 920
11 | AGAAAAGGAAATGGTGGGCTGCACACCACAGCTCAC | 477 | 728 | 461 | 1130
12 | GCCGCGAGTTCCGCCGGGTGGACCACAAATCCCGAG | 373 | 831 | 451 | 904
13 | CTTGTGCCTACATCCTGTAGCTGTGGTTTAGGGACG | 1420 | 887 | 6810 | 2050
14 | TGACTTCCGGTCCGTAGTGGGGCCTGCGGTGGGAGT | 3690 | 801 | 10700 | 3180
15 | CCACTGCCGGAAGGGGAACTGTGGGGGTGCGCGAGT | 1110 | 820 | 963 | 1040
16 | CCCCTCTCTCCCACTTCCTGTGGTCTCAGTCTTTGT | 3360 | 1500 | 4840 | 4960
17 | CTCTGAACTTCCTCTCTTTTAACCACAACTTACTAC | 549 | 10500 | 1420 | 14100
18 | AGCTGCAGTTGGGCAGGAAACCACAATGTCGAAGAC | 2490 | 1320 | 5770 | 2400
19 | GCTGTGCCGGCAGGATGTGGTCTTTGGTTTCTGTTT | 5560 | 850 | 12300 | 3250
20 | ACCCTACTTCCGTTGCTGTGTTGCGGAGGTGACCTA | 1210 | 844 | 1240 | 1700

Row | Sequence | ETS1 binding intensity [1] | RUNX1 binding intensity [2] | ETS1 binding intensity [3] | RUNX1 binding intensity [4]
21 | CAGATTCAAGGAAGTGGTGGTGGTTTGGTGTCGTTG | 738 | 755 | 1370 | 907
22 | GGCGCGGGCTGCTTCCGGTCTGCGGGCCTGAGGAGG | 5650 | 672 | 5010 | 1770
23 | CCTCTGAGGCAGGAAGCTGCGGTGAAGTCTGAAGTT | 3300 | 871 | 11800 | 2070
24 | ACCAGAAGCACTGCAGGATGTGGTATCAAGACGCCT | 2250 | 774 | 6680 | 1160
25 | TCCAGCCCCACCGGAAGTGGATGTGGTTAATCTAGT | 28800 | 955 | 56400 | 6380
26 | ACTTTCGCGACGCAGGAAGCGCCCACAAAGGGAGGA | 2020 | 802 | 3000 | 889
27 | GATGAAAGAGGAAGTTCTCAAACCACCTTGCCAGTG | 1170 | 768 | 1490 | 1110
28 | CTTATCTTCTTCCTGTGAGCTGTGTGTGGGTGGCTC | 489 | 942 | 397 | 1580
29 | CAAAGTGATGGGGGAAATGGTTGTGGTTTTGGGTGG | 553 | 1180 | 3760 | 1500
30 | TAAGAAAAACAGTCATCCTGCGGTTTCCATTTGTGA | 351 | 6290 | 1080 | 5090
31 | GCCTGAGCGGAAACCCGGCGCCACCACAAGATGGCA | 637 | 990 | 2040 | 1200
32 | GAAGAGGGTGGAGAAGGAAGTGGTCACACCACTTGC | 1140 | 675 | 2380 | 929
33 | CTACTTTCCGGTCAACGCGGCCTGCGGTACCACCTC | 438 | 1160 | 720 | 2720
34 | AACTTCCTCCGCGCGGGGCCACTGCTACCACAAAGG | 373 | 1070 | 588 | 2540
35 | CTTGTGAAATGTATCCTGTGGTTGCCGGCTGAAGTG | 499 | 848 | 419 | 1380
36 | GGCTTCCGCCTGCCGAGCGGCCCCGGACCGCAGGCC | 343 | 830 | 768 | 1980
37 | CTGAGCAAAAGGAGGAAGCTGTGGTCTGTGTACCCA | 606 | 810 | 1800 | 945
38 | ACCCACTTCCTGTTAGAGCATCTTTGCAACCACAGG | 2010 | 933 | 3230 | 3000
39 | TCCCCACACTTCCGGCCCCGCCCGCACAGCCGCACC | 3270 | 1130 | 4360 | 5780
